Screening results from PubChem BioAssay.
IL-1B inflam inh: inhibitors of inflammasome signaling (IL-1 beta secretion) | THP-1 LPS/ATP IL-1B secretion, AlphaLISA, 16 h; hits give low values | activity change, % at 57.5 µM | 4.7% of 360,000 active; in the data active = activity change below about -50%; inconclusive = mostly about -30% to -49%
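THP-1 cells pretreated 1 hr with compounds (up to 57.5 uM final), then stimulated with LPS (250 ng/mL final) plus ATP (1.25 mM final); secreted IL-1B measured by AlphaLISA after 16 hr, decreased signal indicating inhibition.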
HT1080NT lethal: kills 2HG-producing HT-1080-NT fibrosarcoma cells; HT-1080-NT fibrosarcoma viability, CellTiter-Glo ATP luminescence, 48 h; Potency, µM (top dose mostly 46.1 µM), actives largely listed as cytotoxic; 1.6% of 360,000 active; AID 686970;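 also: NT is the 2HG producing partner of a matched IDH1 knockdown line; nearly all actives have a fitted effect of over 55% in size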
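Toxicity toward the 2HG-producing NT line was scored as %Activity, normalised to DMSO and no-cell wells, from CellTiter-Glo luminescence after 48 hours' treatment.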
TDP1 cell noCPT: qHTS for Inhibitors of human tyrosyl-DNA phosphodiesterase 1 (TDP1): qHTS in cells in absence of CPT | DT40 Tdp1-/- hTDP1 cells, no CPT, ATP luminescence, 48 h | Potency, µM (doses to about 46.2 µM), usual class: inhibitors | 15% of 420,000 active | AID 686978, 2013; also: nearly all actives have a fitted effect of over 55% in size
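Stably hTDP1-transfected Tdp1-null chicken DT40 cells were treated with library compounds minus camptothecin and grown for at least 48 hr at 37 °C, after which cellular ATP was quantified by luminescence.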
DT40 TDP1 CPT: DT40-hTDP1 cell growth loss with CPT; chicken DT40 Tdp1-/-;hTDP1 cells + 20 nM CPT, ATP luminescence, 48 h; Potency, µM (titrated, usually from 46.2 µM), most hits filed as inhibitors; 12% of 420,000 active; also: nearly all actives have a fitted effect of over 55% in size
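Chicken DT40 Tdp1-/- cells complemented with human TDP1, 400 cells/well, exposed to compounds plus 20 nM camptothecin for at least 48 h at 37 C; viability read as ATP content by CellTiter-Glo luminescence.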
HT1080 IDH1KD tx: HT-1080 IDH1 knockdown cell toxicity (counter line) | HT-1080 IDH1 knockdown viability, ATP luminescence, 48 h | Potency, µM (top dose mostly 46.1 µM), most hits filed as cytotoxic | 2% of 360,000 active
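% activity derives from luminescence (CellTiter-Glo), normalised to DMSO and no-cell wells. HT-1080-IDH1KD cells, 750/well, had 48 h compound exposure at 37 °C.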
Numbers stand for hits; – = inactive; ? = inconclusive; · = no result given; [ ] = another dose, or the depositor's remark. Only some compounds are listed: those with a hit (about 19% of all), similar ones and a draw of the others. Unless noted, calls follow the shape of the dose curve; as a rule, active = well fitted curve in the direction sought with a large enough effect; inconclusive = small, poorly fitted or top-dose-only effect, or another doubt; inactive = no such curve, though single readings can be large; an effect the other way counts as inactive or inconclusive.

SMILES	IL-1B inflam inh	HT1080NT lethal	TDP1 cell noCPT	DT40 TDP1 CPT	HT1080 IDH1KD tx
CCOC(=O)Nc1ccc2c(c1)N(C(=O)CCN(CC)CC)c1ccccc1CC2	?	?	?	?	–
CCOc1ccccc1OCC(=O)NCc1ccco1	–	–	13µM	29µM	–
CN(C)CCNC(=O)c1ccccc1-c1ccccc1	–	–	–	–	–
COc1ccccc1/C=C/c1nc(C#N)c(NCCc2ccccc2)o1	·	·	16µM	?	·
CC(C)(C)NC(=O)C(c1ccnc2ccccc12)n1c(=O)c(-c2ccccc2)nc2ccccc21 (centres undefined)	–	–	–	–	–
COC(=O)c1cc(NS(=O)(=O)c2ccc(N3CCOCC3)c(NC(C)=O)c2)cc(C(=O)OC)c1	–	–	–	–	–
CN(C)C(CNC(=O)c1ccc(C2SCCS2)cc1)c1ccccc1 (centres undefined)	–	–	–	?	–
COc1ccc2c(c1)C1CC(C)(NC(=O)C1S(=O)(=O)c1ccc(F)cc1)O2 (centres undefined)	–	–	–	?	–
CCC(CC)C(=O)Nc1cccc(C(=O)Nc2ccc(S(=O)(=O)Nc3ccc(C)cc3)cc2)c1	?	?	?	21µM	?
Cc1ccc(NC(=O)C2CCCN(S(=O)(=O)c3ccc4[nH]c(=O)ccc4c3)C2)c(C)c1 (centres undefined)	–	–	?	?	–
COc1cccc2cc(C(=O)NCc3ccccc3Cl)c(=O)oc12	–	–	–	–	–
COc1cccc(CNC(=O)CSc2nnc(C)c3c(C)n(-c4ccccc4)nc23)c1	·	·	18.4µM	?	·
COc1cc(OC)cc(C(=O)N[C@H](C(=O)OCC(=O)Nc2ccc(F)c(F)c2)C(C)C)c1	–	–	–	–	–
Cc1cccc(C)c1NC(=O)C(c1ccnc2ccccc12)n1c(=O)c(-c2ccccc2)nc2ccccc21 (centres undefined)	–	–	15µM	?	–
O=C(NCN1CCc2ccccc2C1)c1cnccn1	–	–	23µM	?	–
O=C(CN1C(=O)C2(SCC(=O)N2c2cccc(F)c2)c2ccccc21)NCc1ccccc1Cl (centres undefined)	·	·	21µM	?	·
CSCCC(NC(=O)CCC(=O)OCC(=O)[C@@]1(O)CCC2[C@@H]3CCC4=CC(=O)C=C[C@]4(C)C3[C@@H](O)C[C@@]21C)C(=O)O (some centres undefined)	-54.8	–	–	–	?
CC(C)CSc1nc(N)nc2c1ncn2C1OC(CO)C(O)C1O (centres undefined)	–	–	–	–	–
CC(=O)NCCC(=O)Nc1ccc(F)cc1C	–	–	–	–	–
Cc1cc(C)nc(NS(=O)(=O)c2ccc(NC(=O)CCCN3C(=O)c4ccccc4C3=O)cc2)n1	–	–	–	–	–
CC(=O)CSc1nc(N)c(C#N)c(-c2cccs2)c1C#N	–	–	13µM	21µM	?
C/C(=N\Nc1nc2ccccc2[nH]1)c1ccc([N+](=O)[O-])cc1	–	–	?	?	–
CCc1cccc(C)c1NC(=O)C1CCN(c2nn3c(=O)cc(C)nc3s2)CC1	–	–	–	?	–
c1ccc2c(c1)CC/C2=N/Nc1nc2ccccc2[nH]1	-108	?	18µM	?	?
CCN(CC)CCSc1nnc2c3ccccc3n(Cc3ccccc3)c2n1	–	?	16µM	23µM	?
SMILES	IL-1B inflam inh	HT1080NT lethal	TDP1 cell noCPT	DT40 TDP1 CPT	HT1080 IDH1KD tx
COc1ccccc1-c1ccnc(-n2ncc(C(=O)N[C@H]3CCCCNC3=O)c2C2CC2)n1	·	·	21µM	?	·
Cc1cc(C)cc(NC(=S)N=Nc2c(O)n(C)c3ccc(S(=O)(=O)N4CCOCC4)cc23)c1	–	–	4.61µM	1.16µM	–
CN(c1ccccc1)S(=O)(=O)c1cccc(NC(=O)CSc2nncs2)c1	–	–	8.2µM	7.3µM	–
Cc1ccc(OCc2cc(=O)n3cc(C)sc3n2)c(NC(=O)c2ccco2)c1	·	·	?	–	·
CCOC(=O)c1c(C)[nH]c(C(=O)N2CCc3cc(OC)c(OC)cc3C2)c1C	-61	–	16µM	10µM	?
CCOc1ccc(S(=O)(=O)n2ccc(C)n2)c2ccccc12	-53	–	?	?	–
NC(=O)[C@@H]1CCCN1C(=O)CCN1Cc2ccccc2OC(c2ccccc2F)C1 (some centres undefined)	·	·	–	–[9.04 µM]	·
CC(=O)Nc1cc2nc(C)n(Cc3ccccc3[N+](=O)[O-])c2nc1C	–	–	–	–	–
CCN(CC)S(=O)(=O)c1ccc(Nc2ccc(-c3ccc4c(c3)OCCO4)nn2)cc1	–	?	?	5.2µM	–
COc1ccc(C)cc1NC(=O)CC1COc2ccccc2O1 (centres undefined)	–	–	–	–	–
COc1ccc(N2CCN(c3ccc(NC(=O)/C=C\C(=O)O)cc3)CC2)cc1	–	–	–	–	–
CC(=O)OCOC(=O)CN(CC(=O)OCOC(C)=O)c1ccccc1OCCOc1ccccc1N(CC(=O)OCOC(C)=O)CC(=O)OCOC(C)=O	·	·	1.6µM	1.4µM	·
C=CCNC(=O)c1ccc2c3n(nc2c1)-c1ccccc1CO3	–	?	23µM	15µM	?
Cc1ccc(Cl)cc1N(CC(=O)NC1CCCC1)C(=O)c1csnn1	–	–	–	–	–
C[C@@H]1CN([C@@H](C)CO)C(=O)c2cccc(NC(=O)Nc3ccc(F)cc3)c2O[C@@H]1CN(C)Cc1ccc(Oc2ccccc2)cc1	–	23µM	18µM	13µM	?
